Hits are enriched below; roughly 1.3% of the tested compounds scored in any of these assays.
Efflux pump mplx – antifungal efflux pump inhibition, Nile Red retention; S. cerevisiae Candida pump triplex; inhibition, % at 10 µM; 0.44% of 330,000 active;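 active = plate passing quality check with inhibition over a set limit, or well fluorescence over plate mean plus 4 SD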;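 also: Nile Red retained in pooled yeast measured as flow cytometry median fluorescence; higher means more Nile Red kept so more efflux inhibition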
MEP2-GFP yeast – yeast TOR pathway MEP2-GFP modulation. S. cerevisiae MEP2-GFP strain, flow cytometry GFP, 3 h; 100% = DMSO control level. GFP response vs DMSO, % at 10 µM. 0.51% of 330,000 active. AID 2016;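 active = GFP response versus DMSO above a set limit, roughly screen mean plus 3 SD, cut at about 180% in these data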;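 also: median GFP fluorescence of the barcode-gated MEP2-GFP cells per well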
AGP1 TOR yeast – alters AGP1-GFP fluorescence in TOR pathway yeast screen; S. cerevisiae AGP1-GFP multiplex flow cytometry, 3 h; GFP as percent of DMSO wells; GFP response vs DMSO, % at 10 µM; 0.02% of 320,000 active; AID 2066;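 active = GFP response relative to DMSO above a set limit, near screen average plus 3 SD, cut at about 150% in these data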;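 also: median GFP channel fluorescence of the gated AGP1 strain per well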
LAP4-GFP MLPCN – yeast TOR pathway LAP4-GFP modulation; S. cerevisiae LAP4-GFP multiplex, flow cytometry GFP, 3 h; median GFP as percent of DMSO wells; GFP response vs DMSO, % at 10 µM; 0.34% of 320,000 active; AID 2023;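 active = GFP response vs DMSO above a set limit, about the screen mean plus 3 SD, cut at about 150% in these data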
CIT2 TOR yeast – modulators of TOR pathway CIT2-GFP in S. cerevisiae. GFP response vs DMSO, % at 10 µM. 0.065% of 320,000 active. S. cerevisiae CIT2-GFP strain, flow cytometry, 3 h; 100 means same as DMSO wells;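 active = GFP response relative to DMSO above a set limit, near the screen mean plus 3 SD, cut at about 150% in these data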;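 also: ratio of well median GFP fluorescence to mean of DMSO wells on the plate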
RPL19A TOR yeast – yeast TOR pathway RPL19A-GFP modulation | S. cerevisiae RPL19A-GFP strain, flow cytometry, 3 h; active compounds read low | percent response vs DMSO, % at 10 µM | 0.3% of 330,000 active | AID 2025;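 active = percent response vs DMSO below 50%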;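 also: median channel GFP fluorescence of the barcoded RPL19A-GFP strain; lower means less RPL19A-GFP as with rapamycin TOR inhibition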
Cmpd fluor yeast – compound fluorescence in yeast efflux pump counter-screen. shares compounds with Efflux pump mplx. 4% of 1,700 active. AID 588517. S. cerevisiae AD/pABC3, flow cytometry. fluorescence ratio to DMSO, % at 10 µM;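 active = fluorescence ratio to DMSO above its plate's cutoff, the plate mean ratio plus 5 SD, cut at about 210% in these data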;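 also: unstained yeast with no Nile Red so the signal is compound autofluorescence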
CaMdr1 efflux inh – inhibitors of Candida albicans Mdr1 efflux pump; 1% of 1,700 active; S. cerevisiae AD/CaMDR1, Nile Red efflux, flow cytometry; shares compounds with Efflux pump mplx; inhibition, % at 10 µM; in the data active = inhibition above about 26%;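 also: higher means more Nile Red retained so more efflux inhibition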
CaCdr2 efflux inh – Candida Cdr2 efflux pump inhibition; S. cerevisiae AD/CaCDR2, Nile Red retention, flow cytometry; shares compounds with Efflux pump mplx; Nile Red retention ratio vs DMSO, % at 10 µM; 4% of 1,700 active; in the data active = Nile Red retention ratio vs DMSO above about 190%;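 also: higher ratio means more blocking of Cdr2 efflux of the dye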
CaCdr1 efflux inh – inhibitors of Candida albicans Cdr1 efflux pump; shares compounds with Efflux pump mplx; S. cerevisiae AD/CaCDR1, Nile Red efflux, flow cytometry; inhibition, % at 10 µM; 1% of 1,700 active;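 active = inhibition above the screen-wide mean plus twice its standard deviation, cut at about 32% in these data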
Numbers stand for hits; . = inactive; / = no result shown; + = active, no number; [ ] = dose if it differs, or a comment.

SMILES	Efflux pump mplx	MEP2-GFP yeast	AGP1 TOR yeast	LAP4-GFP MLPCN	CIT2 TOR yeast	RPL19A TOR yeast	Cmpd fluor yeast	CaMdr1 efflux inh	CaCdr2 efflux inh	CaCdr1 efflux inh
COc1ccc(NC(=O)CN2CCN(C(=O)N3CCOCC3)CC2)cc1	.	.	.	.	.	.	/	/	/	/
CC(=O)Nc1sc2c(c1C#N)CCN(Cc1ccccc1)C2	.	.	.	.	.	.	/	/	/	/
CCC1=C(c2cc(OC)c(OC)c(OC)c2)C2(CCCC2)C(=O)O1	0.8	.	.	.	.	.	.	.	.	.
CC(OC(=O)C1CCN(S(=O)(=O)c2ccc(F)cc2)CC1)C(=O)NC1CCCCC1C (configuration not stated)	.	.	.	.	.	.	/	/	/	/
Cc1ccc(-c2c[n+](CC(=O)Nc3ccccc3C)c3n2CCC3)cc1	.	.	.	.	.	.	.	.	.	.
CSc1cccc(NS(=O)(=O)c2cn(C)cn2)c1	1.3	.	.	.	.	.	.	.	.	.
CCn1c(=O)c(C(=O)Nn2c(C)nc3ccccc3c2=O)c(O)c2ccccc21	.	.	.	.	.	.	/	/	/	/
Cc1ccc(NC(=O)CCCN2C(=O)c3cccc4cccc(c34)C2=O)cc1	.	.	.	.	.	.	/	/	/	/
COc1cc(/C=C/c2nc3ccccc3s2)cc(OC)c1O	0.8	.	.	.	.	.	.	.	.	.
COc1c(C(C)C)cc(NC(C)=O)cc1C(C)C	.	.	.	.	.	.	/	/	/	/
Cc1c(-c2cccc(Cl)c2)nc2ccccc2c1C(=O)OC/C(O)=C(\C#N)c1nc2ccccc2[nH]1	2.5	.	.	.	.	.	.	.	.	.
Cc1cc(OCC(=O)N(Cc2ccccc2)C2CCS(=O)(=O)C2)ccc1Cl (configuration not stated)	.	.	.	.	.	.	/	/	/	/
CCCCN1C(N)=NC[C@@H]1Cc1ccc(O)cc1	.	.	.	.	.	.	.	.	.	.
Cc1ccc(CNC(=O)C(=O)NCC2OCCN2S(=O)(=O)c2ccc(Br)cc2)cc1 (configuration not stated)	.	.	.	.	.	.	.	.	.	.
O=C(NC(=S)Nc1ccc2nc[nH]c2c1)c1ccccc1	.	.	.	.	168[may fluoresce green]	.	.	.	.	.
CN(CC(=O)Nc1ccccc1Cl)C(=O)c1ccc(-c2cccc(C(F)(F)F)c2)o1	.	.	.	.	.	.	/	/	/	/
Cc1cccc(C)c1NC(=O)N1CCCCCCC1	.	.	.	.	.	.	/	/	/	/
CC(C)(C)C(=O)CSc1nc2c(c(-c3cccs3)c1C#N)CCC2	0.5	.	.	.	.	.	.	.	.	.
CCCOc1ccc(-c2nc(N3CCN(C)CC3)c3ccccc3n2)cc1	1.0	.	.	.	.	.	.	.	.	.
O=C(CN1CCN(S(=O)(=O)c2ccccc2F)CC1)Nc1ccccc1C(=O)c1ccccc1	0.5	.	.	.	.	.	.	.	.	.
COC(=O)CN1C(=S)N(c2ccc(Cl)cc2)C(=O)C1CC(=O)Nc1ccc(Cl)cc1 (configuration not stated)	0.5	.	.	.	.	.	.	.	.	.
Clc1nc(Nc2ccccc2)nc(Nc2ccccc2)n1	11.1	.	.	.	.	.	.	.	.	.
O=C(NC(=S)Nc1cccc(NC(=O)c2ccccc2Cl)c1)c1cccs1	.	.	.	.	.	.	/	/	/	/
CC(=O)Nc1ccc(NC(=O)c2ccco2)cc1	.	.	.	.	.	.	/	/	/	/
COc1ccc(NC(=O)CSc2cn[nH]n2)cc1OC	.	.	.	.	.	.	/	/	/	/
SMILES	Efflux pump mplx	MEP2-GFP yeast	AGP1 TOR yeast	LAP4-GFP MLPCN	CIT2 TOR yeast	RPL19A TOR yeast	Cmpd fluor yeast	CaMdr1 efflux inh	CaCdr2 efflux inh	CaCdr1 efflux inh
CCOc1ccc(N(CC(=O)Nc2ccccc2C(=O)NC(C)CC)S(C)(=O)=O)cc1 (configuration not stated)	.	.	.	.	.	.	/	/	/	/
Cc1ccc(NC(=O)C[n+]2cc(-c3ccccc3)n3c2CCC3)cc1	.	.	.	.	.	.	/	/	/	/
CCOc1ccc(CNC(=O)Nc2ccccc2)cc1	.	.	.	.	.	.	/	/	/	/
O=C(NC(=Nc1nc2ccccc2o1)NC(=O)c1ccccc1)c1ccccc1	1.2	.	.	.	.	.	.	.	.	.
Cc1ccc(S(=O)(=O)N2CCN(c3nn(C)c(=O)n(C)c3=O)CC2)cc1C	.	.	.	.	.	.	/	/	/	/
O=C(/C=C/c1ccc(Br)cc1)c1ccc(NC(=O)c2ccco2)cc1	5.8	.	.	.	.	.	.	.	.	.
CCOC(=O)c1c(C)oc2c1C(=O)c1ccccc1C2=O	.	.	.	.	.	.	/	/	/	/
Cn1nc(C(C)(C)C)cc1NC(=O)Nc1cc(Cl)cc(Cl)c1	.	.	.	.	.	.	/	/	/	/
CCOCCCNC(=O)/C(C#N)=C/c1ccc([N+](=O)[O-])o1	0.9	+	.	488	.	.	.	.	.	.
O=C(CN1CCCC1)Nc1ccccc1C(=O)c1ccccc1	.	.	.	.	.	.	/	/	/	/
CCC(=O)OC1(C)C(=O)C=C2C=C(CCCC(=O)OC)OC=C2C1=O (configuration not stated)	.	.	.	.	.	.	/	/	/	/
COc1ccc(-c2cc(N3C(=O)Nc4ccccc4N3O)n[nH]2)cc1	6.5	.	.	.	.	.	.	.	.	.
COc1ccc(S(=O)(=O)NCC2CCC(C(=O)NCCCN3CCCC3=O)CC2)cc1 (configuration not stated)	.	.	.	.	.	.	/	/	/	/

Screening results deposited in PubChem BioAssay by NMMLSC.
